Compound activity from PubChem BioAssay.
FBW7 act: activators of human E3 ligase FBW7; AlphaScreen FBW7–phospho-cyclin E peptide binding, activator screen; normalized activity (activation), % at 26.1 µM; Q969H0; 0.13% of 650,000 active; in the data active = normalized activity above about 1.9%;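 note: purified mutant Fbw7 with reduced substrate affinity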
MITF primary: human MITF inhibition, primary screen; O75030; AlphaScreen MITF homodimerization, bead proximity signal; inhibition, % at 2.6 µM; 0.91% of 650,000 active; in the data active = inhibition above about 50%
Target sequence (O75030 whole entry, looked up): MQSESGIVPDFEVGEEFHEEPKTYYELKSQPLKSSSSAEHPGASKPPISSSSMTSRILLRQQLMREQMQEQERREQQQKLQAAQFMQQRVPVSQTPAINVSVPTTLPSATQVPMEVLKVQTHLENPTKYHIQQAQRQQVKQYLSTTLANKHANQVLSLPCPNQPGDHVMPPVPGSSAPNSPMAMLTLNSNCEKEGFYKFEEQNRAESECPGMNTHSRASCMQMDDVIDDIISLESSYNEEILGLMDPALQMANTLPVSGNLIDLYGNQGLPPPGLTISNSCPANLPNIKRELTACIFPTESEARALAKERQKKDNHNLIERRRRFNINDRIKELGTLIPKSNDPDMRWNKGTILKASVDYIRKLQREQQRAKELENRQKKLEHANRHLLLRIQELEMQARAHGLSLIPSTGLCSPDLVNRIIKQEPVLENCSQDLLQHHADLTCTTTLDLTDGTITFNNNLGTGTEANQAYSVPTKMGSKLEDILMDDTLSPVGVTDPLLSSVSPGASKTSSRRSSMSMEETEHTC
TEAD-YAP inh: TEAD-YAP interaction inhibition. 1.4% of 640,000 active. HEK-TIYL cells, TEAD-Gal4/YAP UAS-luciferase luminescence. inhibition, % at 9.12 µM; in the data active = inhibition above about 32%
GPR151 activ: human GPR151 activation; Q8TDV0; PathHunter beta-arrestin GPR151 cells, luminescence; activation, % at 11.2 µM; 1% of 650,000 active; AID 1508602; in the data active = activation above about 4.9%
MITF confirm: human MITF inhibition, confirmation. shares compounds with MITF primary. AlphaScreen MITF homodimerization, biotin/His-MITF beads. inhibition, % at 2.6 µM. 16% of 4,700 active. AID 1259372;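 active = inhibition above a cutoff derived from the DMSO control wells, cut at about 28% in these data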;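 note: inhibitors lower the bead chemiluminescence by keeping MITF from dimerizing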
AS interf DR: counter-screen: compounds optically interfering with AlphaScreen; shares compounds with MITF primary; AlphaScreen optical interference counterscreen, cell-free; IC50, µM; 6% of 480 active; AID 1259373; call rule not given here
AS interf ctr: AlphaScreen optical interference, counter-screen | shares compounds with MITF primary | LysRS AlphaScreen counterscreen, signal interference, triplicate | inhibition, % at 2.6 µM | 7.6% of 4,700 active;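 active = inhibition above a cutoff derived from the DMSO control wells, cut at about 30% in these data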
Large screens that a line does not name were inactive (follow-up assays come after a bar, where shown). Compounds with a hit are over-represented: about 3.5% of the library has one in this group of screens.

O=C(/C=C/c1ccco1)NC(=S)Nc1cccc(C(=O)O)c1	MITF primary 69 | MITF confirm 62 | AS interf DR inactive | AS interf ctr inactive
CCN(CC)C(=O)C1CCCN(Cc2ccc(C)cc2)C1 (configuration not stated)	none
O=S(=O)(Nc1cccc(-c2cn3ccccc3n2)c1)c1ccc2ccccc2c1	none
C=CCc1cc(C)ccc1OCCOCCN1CCN(C)CC1	MITF primary 60 | MITF confirm inactive | AS interf ctr inactive
O=C(c1ccc(Cn2ccnc2)cc1)N1CCN(Cc2nc3ccccc3[nH]2)CC1	MITF primary 87.3 | MITF confirm inactive | AS interf ctr inactive
CC(C)(C)OC(=O)N1CCC[C@H]1C(=O)Nc1ccc2[nH]ncc2c1	none
CCOc1ccc(CN2CCN(Cc3ccccc3[N+](=O)[O-])CC2)cc1	MITF primary 56 | MITF confirm inactive | AS interf ctr inactive
COC(=O)c1cc(NS(=O)(=O)c2ccc3[nH]c(=O)c(=O)[nH]c3c2)cc(C(=O)OC)c1	none
C=CC1=C(C)C2=Cc3c(C=C)c(C)c4[n]3[Sn+2][n]3c(c(C)c(CCC(=O)O)c3=CC3=NC(=C4)C(C)=C3CCC(=O)O)=CC1=N2	MITF primary 55 (no result: TEAD-YAP inh) | MITF confirm 62 | AS interf DR inactive | AS interf ctr inactive
Fc1ccc(CN2CCN(Cc3ccccn3)CC2)cc1	MITF primary 70 | MITF confirm inactive | AS interf ctr inactive
COc1cccc(/C=N/NC(=O)c2cc(O)c(O)c(O)c2)c1O	none
Nc1ccccc1C(=O)NCCc1ccccc1	TEAD-YAP inh 62.7
CC(C)CC(=O)N1CCN(Cc2ccccc2C(F)(F)F)CC1	MITF primary 58 | MITF confirm inactive | AS interf ctr inactive
COc1ccccc1COCC(O)CNCC12CC3CC(CC(C3)C1)C2 (configuration not stated)	MITF primary 63.8 | MITF confirm inactive | AS interf ctr inactive
Cc1ccc2c(c1C)C(C)(C)C1(C=Nc3c(ccc4ncccc34)O1)N2C (configuration not stated)	MITF primary 57 | MITF confirm 52 | AS interf ctr 52
O=[N+]([O-])c1ccccc1CN1CCN(Cc2ccncc2)CC1	MITF primary 65 | MITF confirm inactive | AS interf ctr inactive
Cc1ccc(NC(=O)CN(C)C2CCN(C)CC2)c(Cl)c1	MITF primary 66.7 | MITF confirm inactive | AS interf ctr inactive
COc1cc(/C=C2\C(C)=C([N+](=O)[O-])CS2(=O)=O)ccc1O	MITF primary 87 | MITF confirm 76 | AS interf DR inactive | AS interf ctr inactive
O=C(CN1CCN(Cc2nc(-c3ccco3)cs2)CC1)NCCc1ccccc1	MITF primary 75.7 | MITF confirm inactive | AS interf ctr inactive
Cc1cc(Br)ccc1NC(=O)c1ccc(Cl)cc1Cl	none
COc1ccc(OCC(O)CNCCCN(C)C)c(C(C)(C)C)c1 (configuration not stated)	MITF primary 68.3 | MITF confirm inactive | AS interf ctr inactive
O=C(CNCCN1CCOCC1)Nc1ccccc1N1CCOCC1	MITF primary 64 | MITF confirm inactive | AS interf ctr inactive
O=C(Cc1cccs1)NCCCN1CCOCC1	MITF primary 102 | MITF confirm inactive | AS interf ctr inactive
Clc1ccc(CN2CCN(Cc3ccccn3)CC2)cc1	MITF primary 63 | MITF confirm inactive | AS interf ctr inactive
NC1CCN(Cc2cccc(F)c2)CC1	none
Cc1cc(C)nc(CNC(=O)c2cc(COc3c(F)cccc3F)on2)n1	none
COc1ccc(OCCCCCNCCO)cc1	none
COc1cc(CN2CCN(C(=O)c3cc(OC)c(OC)c(OC)c3)CC2)c([N+](=O)[O-])cc1OC	none
NN1C(=O)/C(=C\c2ccc(Cl)cc2)NC1=S	MITF primary 52.6 | MITF confirm inactive | AS interf ctr inactive
O=C(CNCCc1ccccc1)Nc1ccccc1N1CCOCC1	MITF primary 51 | MITF confirm inactive | AS interf ctr inactive
O=C(c1ccc(-c2ccccc2)cc1)N1CCN(Cc2ccccc2C(F)(F)F)CC1	MITF primary 65 | MITF confirm inactive | AS interf ctr inactive
O=C(/C=C/c1ccccc1Cl)NCc1ccco1	none
O=[N+]([O-])c1cc(Cl)c(O)c2ncccc12	none
COC(=O)c1ccc(NC(=O)C(C)N(c2ccc(C)c(C)c2)S(C)(=O)=O)cc1 (configuration not stated)	none
COc1cccc(C(=O)COC(=O)CCCC(=O)Nc2ccc([N+](=O)[O-])cc2)c1	MITF primary 62.1 | MITF confirm inactive | AS interf ctr inactive
O=C(CN1CCCC1)Nc1ccc(N2CCCCC2)cc1	none
CC(C)N1CCN(Cc2cccc(OCCO)c2)CC1CCO (configuration not stated)	none
CCOC(=O)c1ccc(NC(=S)NC(=O)/C=C/c2ccco2)cc1	MITF primary 69.1 | MITF confirm inactive | AS interf ctr inactive
O=C(Cc1cccs1)N1CCC(O)(c2ccccn2)CC1	none
NC(=O)/C(=N/O)c1nc(-c2ccc(Br)cc2)cs1	none
COc1ccc(CN2CCN(Cc3cccc(Br)c3)CC2)cc1OC	none
O=C1N[C@@H](CSCc2ccccc2)C(=O)N2CCN(C(=O)NCc3ccccc3)C[C@H]12	MITF primary 80.3 | MITF confirm 73.3 | AS interf DR inactive | AS interf ctr inactive
O=C1N[C@@H](CC2CCCCC2)C(=O)N2CCN(C(=O)NCc3ccccc3)C[C@H]12	MITF primary 77.4 | MITF confirm 68.4 | AS interf DR inactive | AS interf ctr inactive
CCCN1CCN(C(=O)C2CCCN(c3nc4ccc(OCC)cc4s3)C2)CC1 (configuration not stated)	MITF primary 62 | MITF confirm inactive | AS interf ctr inactive
COc1ccc(C2CC(C(F)(F)F)n3ncc(C(=O)NCCCn4ccnc4)c3N2)cc1 (configuration not stated)	none
Cc1ccccc1NC(=O)c1ccccc1N(Cc1ccccc1)S(C)(=O)=O	MITF primary 55 | MITF confirm inactive | AS interf ctr inactive
Cc1ccccc1OCc1nc(N(C)CCN(C)C)c2cc(-c3cn[nH]c3)ccc2n1	none
CSc1ccc(CN2CCN(Cc3cccnc3)CC2)cc1	MITF primary 86 | MITF confirm inactive | AS interf ctr inactive
COc1cccc(CN2CCC(=O)N(Cc3ccccn3)CC2)c1	none
COC(=O)c1cn(CC(=O)NC2CCCC2)c2ccccc12	none
COc1ccc(CN2CCN(Cc3cccc(OC)c3OC)CC2)cc1	MITF primary 75.3 | MITF confirm inactive | AS interf ctr inactive
COCCCNc1ncnc2sc(C)c(C)c12	MITF primary 68 | MITF confirm inactive | AS interf ctr inactive
OC(CNCC(O)c1ccccc1)c1ccccc1 (configuration not stated)	none
Clc1cccc(CN2CCN(Cc3ccccn3)CC2)c1	MITF primary 70 | MITF confirm inactive | AS interf ctr inactive
Clc1ccc(/C=N/Nc2nncc3ccccc23)cc1Cl	none
